Bioassay records as filed in PubChem BioAssay.
This is a sample that favours compounds with a hit; in the whole collection about 11% have one here.
HEK cytotox – Cytotoxic Profiling in HEK 293 Cell Line of Diverse Libraries Using Quantitative High-Throughput Screening | HEK 293 viability, ATP luminescence (CellTiter-Glo), 48-72 h | Potency, µM (series often up to 115 µM), inactives show at the top dose activity change, negative = cytotoxicity, actives largely listed as inhibitors | 94,000 tested, 6.6% active | AID 1345083, 2018; also: % is scaled to controls: 0 for no effect and ±100 for the full control effect; nearly all actives have a fitted effect of over 60% in size
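CellTiter-Glo luminescence (cellular ATP) was read after 48 or 72 hr of compound exposure at 37 degree Celsius. Cells were HEK 293 plated at 250 cells/well.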
NPR1 antag – Natriuretic polypeptide receptor (hNpr1) antagonism - Primary qHTS. 76,000 tested, 1.6% active. HEK293 hNpr1 GloSensor cGMP, ANP-stimulated luminescence. Potency, µM (series often up to 46.3 µM), without a hit: top-dose activity change, negative = inhibition, most hits filed as inhibitors; calls by dose curve; also: % is scaled to controls: 0 for no effect and ±100 for the full control effect; nearly all actives have a fitted effect of over 60% in size
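HEK293 cells stably expressing human Npr1 and cGMP GloSensor pGS-40F, loaded 2 h with 2% GloSensor reagent, given compound 30 min at room temperature. Luminescence read before and 20 min after 0.1 nM hNppA.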
Luciferase inh – Firefly luciferase inhibition profiling of diverse chemical library using quantitative high-throughput screening; Luciferin 4-monooxygenase (Photinus pyralis), P08659; purified P. pyralis luciferase, luminescence, biochemical; Potency, µM (doses to about 115 µM), hits mostly inhibitors; 76,000 tested, 2.5% active; AID 1347043, 2019; also: % is scaled to controls: 0 for no effect and ±100 for the full control effect; nearly all actives have a fitted effect of over 65% in size
Target sequence (P08659 whole entry, looked up): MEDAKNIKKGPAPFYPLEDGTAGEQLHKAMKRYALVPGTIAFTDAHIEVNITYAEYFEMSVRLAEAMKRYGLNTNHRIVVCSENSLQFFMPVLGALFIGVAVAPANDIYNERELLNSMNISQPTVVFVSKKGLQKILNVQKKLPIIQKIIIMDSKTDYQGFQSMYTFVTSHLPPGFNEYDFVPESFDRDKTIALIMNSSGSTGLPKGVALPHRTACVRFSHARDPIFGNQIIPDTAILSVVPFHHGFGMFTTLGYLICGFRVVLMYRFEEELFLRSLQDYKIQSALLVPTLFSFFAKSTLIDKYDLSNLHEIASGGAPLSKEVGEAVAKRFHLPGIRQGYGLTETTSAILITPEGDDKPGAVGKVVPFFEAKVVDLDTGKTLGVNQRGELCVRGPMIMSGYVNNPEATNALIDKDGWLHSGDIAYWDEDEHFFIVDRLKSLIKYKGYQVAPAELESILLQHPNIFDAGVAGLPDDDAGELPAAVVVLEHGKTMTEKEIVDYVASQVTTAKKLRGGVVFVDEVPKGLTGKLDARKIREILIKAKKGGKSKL
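Inhibitors were tested against purified firefly luciferase in a biochemical, low-substrate format (both substrates at 10uM) and luminescence measured with a CCD imager.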
3T3 cytotox – Cytotoxic Profiling in NIH 3T3 Cell Line of Diverse Libraries Using Quantitative High-Throughput Screening. AID 1345082, 2018. NIH 3T3 viability, CellTiter-Glo ATP luminescence, 48-72 h. 94,000 tested, 4.3% active. Potency, µM (top dose mostly 96.7 µM), for inactives: at the top dose activity change, negative = cytotoxicity, actives largely listed as inhibitors; also: % is scaled to controls: 0 for no effect and ±100 for the full control effect; nearly all actives have a fitted effect of over 55% in size
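First NIH 3T3 cells are plated at 400 cells/well; next compound is pinned in; then plates incubate 48 or 72 hr at 37 °C; finally CellTiter-Glo is added and luminescence read after 10 min.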
NPR1 antag cnf – Natriuretic polypeptide receptor (hNpr1) antagonism - Confirmation. AID 1347044, 2019. shares compounds with NPR1 antag. Potency, µM (series often up to 57.6 µM), for inactives: at the top dose activity change, negative = inhibition, usual class: inhibitors. HEK293 hNpr1 cGMP GloSensor luminescence, ANP-stimulated. 1,400 tested, 76% active; calls by dose curve; also: nearly all actives have a fitted effect of over 70% in size
Npr2 selectivity – Natriuretic polypeptide receptor (hNpr2) antagonism - Subtype selectivity assay; shares compounds with NPR1 antag; HEK293 hNpr2 GloSensor cGMP luminescence, CNP-stimulated; Potency, µM (series often up to 57.6 µM), for inactives: top-dose activity change, negative = inhibition, most hits filed as inhibitors; 1,400 tested, 67% active; calls by dose curve; also: nearly all actives have a fitted effect of over 70% in size
FLuc counter – Natriuretic polypeptide receptor (hNpr1) antagonism - Confirmation firefly luciferase (FLuc) inhibition counterscreen; shares compounds with NPR1 antag; purified FLuc enzyme, luminescence, Km substrate; 1,400 tested, 0.7% active; Potency, µM (highest dose often 57.6 µM), for inactives: top-dose activity change, negative = inhibition, actives largely listed as inhibitors; also: 0% is about no effect
GloSensor cGMP – Natriuretic polypeptide receptor (hNpr1) antagonism - Counterscreen GloSensor control cell line; shares compounds with NPR1 antag; HEK293 GloSensor cGMP, SNP-stimulated, luminescence; Potency, µM (doses to about 57.6 µM), for inactives: at the top dose activity change, negative = inhibition, actives largely listed as inhibitors; 1,400 tested, 69% active; AID 1347051, 2019; calls by dose curve; also: % is scaled to controls: 0 for no effect and ±100 for the full control effect; nearly all actives have a fitted effect of over 70% in size
The depositor's hits bear a star; i = inactive; ? = inconclusive; . = no result given; [ ] = another dose, or the depositor's remark. Unless noted, calls follow the shape of the dose curve; as a rule, active = well fitted curve in the direction sought with a large enough effect; inconclusive = small, poorly fitted or top-dose-only effect, or another doubt; inactive = no such curve, though single readings can be large; an effect the other way counts as inactive or inconclusive. Potency is read from the fitted curve at half-maximal effect.

SMILES	HEK cytotox	NPR1 antag	Luciferase inh	3T3 cytotox	NPR1 antag cnf	Npr2 selectivity	FLuc counter	GloSensor cGMP
COc1ccc(-c2cn3c(n2)CO[C@@H](CNS(=O)(=O)c2ccc(C)cc2)C3)cc1	-11.5%[172 µM]	28.2µM*	i	-31.8%[174 µM]	31.4µM*	31.4µM*	?	28µM*
O=C(NCc1ccc(N2CCOCC2)cc1)c1cc2c(s1)CN(C1CC1)C2	-28.4%	0.2%	i	?	.	.	.	.
O=C(C1CCCN1[S+](=O)([O-])c1ccccc1)N1CCC(N2Cc3cccn3C2=O)CC1 (centres undefined)	-7.3%	.	.	-29.0%	.	.	.	.
CCC(=O)N1CCc2c(C(=O)Nc3ccc(N4CCOCC4)cc3)cccc21	-9.7%	-6.6%	i	-11.9%	.	.	.	.
Cc1ccc(C2Cn3nnc(C(=O)N4CCN(C(=O)c5cccc(C)c5)CC4)c3CO2)cc1 (centres undefined)	44.7µM*	11.2µM*	i	?	21.7µM*	21.7µM*	-1.3%	19.3µM*
CCc1noc(-c2ccn3c(CNC(=O)Cc4ccc(Cl)cc4)nnc3c2)n1	-5.9%	5.5%	i	2.5%	.	.	.	.
Cc1cccc(C(=O)NCc2nnc3cc(-c4nc(C(C)C)no4)ccn23)c1	-19.5%	2.5%	i	-3.7%	.	.	.	.
O=C(CCC(F)(F)F)N1CCC(CCC(=O)N2CCC(Cc3ccccc3)CC2)CC1	?	?	i	?	.	.	.	.
CNC(=O)c1cc(-c2ccccc2C)cc2c1OCCN2Cc1cccnc1	?	?	i	?	?	?	2.2%[86.2 µM]	-17.8%[86.2 µM]
O=C(NCc1ccccn1)c1ccc2nnc(-c3cc(C(F)(F)F)cc(C(F)(F)F)c3)n2c1	?	.	.	-22.8%	.	.	.	.
CCOc1ccc(C(=O)N2CCC(Cc3nc(-c4ccc(OC)cc4)no3)CC2)cc1OCC	39.8µM*	6.31µM*	i	?	10.9µM*	15.3µM*	2.1%	9.68µM*
Cc1ccc(C2Cn3cnc(C(=O)N4CCC(C(=O)NC5CCCC5)CC4)c3CO2)cc1 (centres undefined)	4.3%	-9.8%	?	i	.	.	.	.
COc1ncc(-c2n[nH]c3c2CC(=O)N(CCOc2ccccc2)C3)cn1	-46.9%[172 µM]	-12.6%[70.6 µM]	i	?	.	.	.	.
NC(=O)CN1C(=O)CO[C@H]2CN(Cc3ccccc3F)C[C@H]21	i	-0.8%[70.6 µM]	i	i	.	.	.	.
COc1ccc(-c2noc(CC3CCN(C(=O)c4cc(Cl)ccc4OC)CC3)n2)cc1	31.6µM*	-28.9%	i	?	21.7µM*	24.3µM*	-5.2%	21.7µM*
COC(=O)c1ccc(NC(=O)N2CC(Oc3cccc(-c4nc(C)no4)c3)C2)cc1	?	12.6µM*	i	?	24.3µM*	24.3µM*	-1.3%	24.3µM*
COc1ccc(CN2CCc3nc(C(=O)NCc4ccncc4)oc3CC2)cc1OC	?	-23.9%[70.6 µM]	i	?	.	.	.	.
CN(C)C(=O)c1cc(-c2ccc(Cl)cc2)cn1C	?	-0.3%	?	-24.7%	.	.	.	.
CCn1cc(C(=O)N2CC(n3cc(COCc4ccccc4)nn3)C2)cn1	2.6%	.	.	-17.0%	.	.	.	.
COc1ccccc1C(=O)N1CCC2(CC1)COc1ccccc1[S+](=O)([O-])N2	-0.4%	.	.	-17.8%	.	.	.	.
CC1(c2noc(C3CCOCC3)n2)CCN(Cc2ccc(Cl)cc2F)CC1	?	12.6µM*	i	-28.8%	24.3µM*	24.3µM*	6.9%	21.7µM*
CNC(=O)c1cc(C2CC2)nc2onc(C3CCN(C(=O)c4ccccc4F)CC3)c12	?	.	.	-32.3%	.	.	.	.
Cc1ccccc1S(=O)(=O)N1CCCC(CCC(=O)NCCN(C)C2CCCCC2)C1 (centres undefined)	?	-27.4%	i	?	.	.	.	.
CC(C)N1CCC[C@H]1c1nc(-c2ccc(N3CCN(C)CC3)nc2)no1	-13.4%[172 µM]	5.1%[70.6 µM]	i	-0.7%[138 µM]	.	.	.	.
O=C(CCc1ccccc1)N1CCC(Cc2nc(-c3ccc(F)cc3)no2)CC1	44.7µM*	5.01µM*	i	?	6.11µM*	7.69µM*	1.2%	5.44µM*
SMILES	HEK cytotox	NPR1 antag	Luciferase inh	3T3 cytotox	NPR1 antag cnf	Npr2 selectivity	FLuc counter	GloSensor cGMP
CN(C)CCCN(C)c1nccc(C2(c3ccccc3Cl)CCNCC2)n1	?	1.5%	i	?	.	.	.	.
CN(Cc1nc(Cc2ccccc2Cl)no1)Cc1cccc2cnccc12	?	14.1µM*	i	?	10.9µM*	12.2µM*	0.4%	10.9µM*
CC(Oc1ccccc1)C(=O)N1CCC(n2cc(-c3nc(-c4ccccc4)no3)nn2)CC1 (centres undefined)	20µM*	17.8µM*	i	?	24.3µM*	21.7µM*	-23.7%	24.3µM*
COC(=O)[C@@H]1Cc2ncn(Cc3ccc(Cl)cc3)c2CN1C(=O)c1ccc(C(F)(F)F)cc1	?	-25.4%	i	?	?	-8.1%	0.1%	?
CC1(C)[C@H](Cc2cc(CN3CCOCC3)on2)C[C@@H]1NC(=O)Nc1ccc(F)cc1	?	-14.2%[70.6 µM]	?	?	.	.	.	.
Cc1ccc(NC(=O)Cn2c(-c3ccc(F)cc3)nc(C)c(CCO)c2=O)cc1Cl	?	-4.5%	i	?	.	.	.	.
CC(C)c1ccc(CN2CCC3(CC2)OCCN(c2ccc(F)cc2)C3=O)cc1	?	22.4µM*	i	?	35.3µM*	31.4µM*	-1.9%[86.2 µM]	35.3µM*
C[S+](=O)([O-])c1cccc(-c2nnc3ccc(C(=O)NC4CCCC4)cn23)c1	1.1%	.	.	-10.2%	.	.	.	.
